NS1 inh – qHTS Assay for Inhibitors of Influenza NS1 Protein Function. Potency, µM (titrated, usually from 46.1 µM). actives 0.4% (n = 270,000). AID 2326, 2010; further: actives are rising curves; nearly all actives have a fitted effect of over 50% in size
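Read-out: OD600 growth recovery of NS1-expressing budding yeast. Cells grown overnight at 30C in -URA glucose medium, washed, resuspended and diluted 1:100 in 2% galactose assay medium, pH 6.0. Same strain lacking NS1 served as positive control.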
Pf growth 96h – Primary qHTS for delayed death inhibitors of the malarial parasite plastid, 96 hour incubation; AID 504834, 2011; actives 6.9% (n = 320,000); P. falciparum luciferase reporter growth, 96 h; Potency, µM (highest dose often 28.7 µM), usual class: inhibitors; active means well fitted inhibition curve with a large enough effect; inconclusive means small, poorly fitted or top-dose-only effect, or another doubt; inactive means no such curve, though single readings can be large or run the other way
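Cell-based qHTS: luciferase-tagged P. falciparum in erythrocytes (2% hematocrit, 0.05% parasitemia final) incubated with compounds for 96 hours, 37 C, 5% CO2; luciferase detection reagent then added and luminescence measured.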
Pf growth 48h – Primary qHTS for delayed death inhibitors of the malarial parasite plastid, 48 hour incubation; P. falciparum luciferase growth in erythrocytes, 48 h; Potency, µM (highest dose often 28.7 µM), most hits filed as inhibitors; actives 5.9% (n = 310,000); AID 504832, 2011; active means well fitted inhibition curve with a large enough effect; inconclusive means small, poorly fitted or top-dose-only effect, or another doubt; inactive means no such curve, though single readings can be large or run the other way
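Cell-based growth assay: transgenic P. falciparum expressing firefly luciferase, cultured in red cells within RPMI 1640 containing 0.5% w/v Albumax, 24 mM bicarbonate and gentamycin. A drop in luciferase activity indicates inhibition.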
SARS PLP yeast – qHTS of Yeast-based Assay for SARS-CoV PLP; S. cerevisiae expressing SARS-CoV PLpro, growth rescue; Potency, µM (series often up to 32.9 µM), usual class: activators; actives 0.19% (n = 330,000); further: nearly all actives have a fitted effect of over 55% in size
A number is an active result; [ ] = dose if it differs, or a comment. Shown are actives, neighbours in structure and some others; about 10% of the full set was active somewhere. Unless noted, the call rests on the fitted dose curve.

COc1cccc(-c2nn(-c3ccccc3)cc2C(=O)Nc2nccs2)c1 was read as NS1 inh inconclusive, Pf growth 96h inconclusive, Pf growth 48h 7.38µM and SARS PLP yeast inactive.
Screening Cc1ccc2c(c1)c1c(n2CC(O)CN2CCCCCC2)CCCC1 (stereo unspecified) returned NS1 inh inactive, Pf growth 96h inactive, Pf growth 48h 8.3µM and SARS PLP yeast inactive.
For C1CCCN(C2CCNCC2)CC1 the results were NS1 inh inactive, Pf growth 96h inconclusive, Pf growth 48h inactive and SARS PLP yeast inactive.
COc1ccccc1-n1cnc2cc(NS(=O)(=O)c3ccc(Br)cc3)ccc21 was read as NS1 inh inconclusive, Pf growth 96h 5.22µM and SARS PLP yeast inactive.
`Cc1ccc(OCC(=O)N/N=C\c2cccn2C)c([N+](=O)[O-])c1` gave NS1 inh inactive, Pf growth 96h inactive, Pf growth 48h inactive and SARS PLP yeast inactive.
O=C(C1CCCN(S(=O)(=O)c2ccc(F)cc2)C1)N1CCCCCC1 (stereo unspecified) was read as NS1 inh inactive, Pf growth 96h inactive, Pf growth 48h inactive and SARS PLP yeast inactive.
CCC(C)Sc1ccc([C@H]2N[C@@](Cc3ccccc3)(C(=O)OC)[C@H]3C(=O)N(CC)C(=O)[C@@H]23)cc1 (stereo partly specified) was read as Pf growth 96h 1.7µM, Pf growth 48h 3.3µM and SARS PLP yeast inactive.
Screening OC(CNCCNc1ncccc1C(F)(F)F)Cn1ccc2ccccc21 (stereo unspecified) returned NS1 inh inactive, Pf growth 96h 1.9µM, Pf growth 48h 1.5µM and SARS PLP yeast inactive.
`CCOc1ccc(-c2nc(C#N)c(NCc3ccc4c(c3)OCO4)o2)cc1` gave NS1 inh inactive, Pf growth 96h 8.28µM, Pf growth 48h inactive and SARS PLP yeast inactive.
`C=CCCN(Cc1ccccc1)S(=O)(=O)c1cc(Br)ccc1Br` gave Pf growth 96h inactive, Pf growth 48h 13.1µM and SARS PLP yeast inactive.
`O=C(O)c1ccc(NC(=O)c2cn(-c3ccccc3)nc2-c2ccc(F)cc2)cc1` gave Pf growth 96h inactive, Pf growth 48h inactive and SARS PLP yeast inactive.
COc1cc(N)c(C(=O)c2nccc3cc(OC)c(OC)cc23)cc1OC was read as NS1 inh inactive, Pf growth 96h 5.22µM, Pf growth 48h inactive and SARS PLP yeast inactive.
`COc1ccc(S(=O)(=O)NCc2ccc3c(c2)OCO3)cc1OC` gave NS1 inh inactive, Pf growth 96h 1.2µM, Pf growth 48h inactive and SARS PLP yeast inactive.
Cc1ccc(N(Cc2ccccc2)C(=O)c2ccc(Cl)c(S(=O)(=O)N3CCOCC3)c2)cc1 was read as Pf growth 96h 9.3µM, Pf growth 48h 13µM and SARS PLP yeast inactive.
For Cc1ccc(CN2CCN(C)CC2)c(C)c1 the results were NS1 inh inactive, Pf growth 96h 2.9µM, Pf growth 48h inactive and SARS PLP yeast inactive.
COc1ccc(Cc2nnc(-c3ccccc3)o2)cc1 was read as Pf growth 96h 11.7µM, Pf growth 48h inactive and SARS PLP yeast inactive.
Clc1ccc(CNCC2CCCO2)cc1 (stereo unspecified) was read as NS1 inh inactive, Pf growth 96h inactive, Pf growth 48h inactive and SARS PLP yeast inactive.
`O=C(C1CCN(S(=O)(=O)c2cccc3cccnc23)CC1)N1CCN(C2CCCCC2)CC1` gave NS1 inh inactive, Pf growth 96h inactive, Pf growth 48h inconclusive and SARS PLP yeast inactive.
Screening Cc1cccc(C2(c3cccc(C)c3)CC2C(=O)Nc2ccc([N+](=O)[O-])cc2O)c1 (stereo unspecified) returned NS1 inh inactive, Pf growth 96h inconclusive, Pf growth 48h 2.1µM and SARS PLP yeast inactive.
`CC1(C)CC(=O)C2=C(C1)N(c1ccccc1)C(N)=C(C#N)C2c1ccccc1` (stereo unspecified) gave NS1 inh inactive, Pf growth 96h inconclusive, Pf growth 48h inconclusive and SARS PLP yeast inactive.
For CCCCCCCN1CCN=C1Nc1ccccc1 the results were Pf growth 96h inconclusive, Pf growth 48h inconclusive and SARS PLP yeast inactive.
Screening Nc1c(C(=O)NCc2ccco2)c2nc3ccccc3nc2n1CCc1ccccc1 returned NS1 inh inactive, Pf growth 96h inactive, Pf growth 48h inconclusive and SARS PLP yeast inactive.
Screening CCN(CC)S(=O)(=O)c1cccc(NC(=S)NC(=O)/C=C/c2ccc(S(=O)(=O)N3CCOCC3)cc2)c1 returned NS1 inh inactive, Pf growth 96h 4.65µM, Pf growth 48h inconclusive and SARS PLP yeast inactive.
For O=C(c1ccccc1)N1CCN(Cc2ccccc2)CC1 the results were NS1 inh inactive, Pf growth 96h 7.4µM, Pf growth 48h inactive and SARS PLP yeast inactive.
For COc1cccc(NC(=S)N/N=C2\CC3CCC2(C)C3(C)C)c1 (stereo unspecified) the results were Pf growth 96h inconclusive, Pf growth 48h 10.4µM and SARS PLP yeast inactive.
`CN1CCCCC1CCN1c2ccccc2Sc2ccc(S(C)=O)cc21` (stereo unspecified) gave Pf growth 96h 1.51µM, Pf growth 48h inconclusive and SARS PLP yeast inactive.
For Cc1cc2oc(=O)cc(CSc3nnc(-c4cccs4)o3)c2cc1C(C)C the results were NS1 inh inconclusive, Pf growth 96h inconclusive, Pf growth 48h 8.3µM and SARS PLP yeast inactive.
`Cc1ccc(Cn2c(CCC(=O)O)nc3ncccc3c2=O)cc1` gave NS1 inh inactive, Pf growth 96h inactive, Pf growth 48h inactive and SARS PLP yeast inactive.
Cc1cc(C)c(S(=O)(=O)N2CCCCC2CCNC(=O)C(=O)NCc2cccnc2)c(C)c1 (stereo unspecified) was read as Pf growth 96h inconclusive, Pf growth 48h inconclusive and SARS PLP yeast inactive.
`COC(=O)C(C)n1cnc2c(nnn2-c2cccc(OC)c2)c1=O` (stereo unspecified) gave NS1 inh inactive, Pf growth 96h inactive, Pf growth 48h inactive and SARS PLP yeast inactive.
Screening O=C(CN1C(=O)COc2ccc(S(=O)(=O)N3CCCCC3)cc21)NCc1ccc(Cl)cc1 returned NS1 inh inactive, Pf growth 96h inconclusive and Pf growth 48h inconclusive.
`CCCCn1c(=O)[nH]c(=O)c2c1nc(-c1ccc(OCCC)c(OCC)c1)n2CCOC` gave NS1 inh inactive, Pf growth 96h inconclusive, Pf growth 48h 9.3µM and SARS PLP yeast inactive.
O=C(NCC(Cl)c1ccc2ccccc2c1)c1c(F)cccc1F (stereo unspecified) was read as NS1 inh inactive, Pf growth 96h inactive, Pf growth 48h inactive[0.00184 µM] and SARS PLP yeast inactive.
`O=C1c2ccccc2-c2n[nH]c(=O)c3ccc(N4CCCCC4)c1c23` gave Pf growth 96h inactive, Pf growth 48h inactive and SARS PLP yeast inactive.
`COc1ccc(S(=O)(=O)NC(C)C(=O)NCc2ccccn2)cc1Cl` (stereo unspecified) gave NS1 inh inactive, Pf growth 96h inactive, Pf growth 48h inactive and SARS PLP yeast inactive.
`CCCN1CCN(CCCNC(=O)c2ccc(CS(=O)c3ccc(OC)cc3)o2)CC1` (stereo unspecified) gave NS1 inh inactive, Pf growth 96h inconclusive, Pf growth 48h inactive and SARS PLP yeast inactive.

Compound activity: PubChem, National Center for Advancing Translational Sciences (NCATS)
